Measurements: PubChem BioAssay
“And” between values parts separate entries of the source, which are not always exact repeats. Equal entries are not always repeated. For some of these results: Measured potencies and affinities stand elsewhere. Where a structure was tested more than once in an assay, its records may differ in their call. The source made the active and inactive calls. Unless noted, no rule for the calls is given here.

Experiments:
[1] = antimalarial activity against Dd2 strain (AID 2302;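 active = growth inhibition above 50% at the single 2 µM test dose, taken to imply half-maximal potency below 2 µM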;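 also: 0% = DMSO untreated growth and 100% = chloroquine plus artemisinin killed control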); conditions: P. falciparum Dd2 in RBCs, LDH growth readout, 72 h; at 2 µM; stronger effect = higher value
[2] = human hepatoma cell viability loss – ATP luminescence, cytotoxicity control for P. falciparum antimalarial project, primary screen (AID 2303;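 active = inhibition above 50%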;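 also: 0% = DMSO wells and 100% = digitonin-killed cells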); conditions: HepG2 viability, 24-48 h, at 10 µM, stronger effect = higher value
[3] = molecular target: L-lactate dehydrogenase (Plasmodium falciparum (isolate CDC / Honduras)) (UniProt Q27743); assay: PfLDH activity inhibition – cell lysate, 3D7 strain, counter-screen for P. falciparum growth inhibition project (AID 2304);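 also: 0% = vehicle and 100% = reference inhibitor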; conditions: P. falciparum 3D7 crude extract, LDH APAD/NBT absorbance; at 2 µM; stronger effect = higher value
[4] = inhibition of 3D7 malaria parasite growth – strain 3D7 (AID 2306);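 also: 0% = DMSO wells and 100% = chloroquine plus artemisinin control wells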; conditions: P. falciparum 3D7 erythrocytic growth, LDH absorbance, 72 h; at 2 µM; stronger effect = higher value
[5] = molecular target: Calcium-dependent protein kinase 1 (Plasmodium falciparum (isolate 3D7)) (UniProt P62344); assay: PfCDPK1 kinase inhibitors, biochemical, TCAMS library (AID 1159585; cut-off not given, nearly all actives have IC50 up to about 0.98 µM;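 also: inhibitors leave more ATP so luminescence rises with inhibition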); conditions: recombinant PfCDPK1, Kinase-Glo ATP depletion luminescence
[6] = molecular target: Plasmodium falciparum protein kinase 6 (PK6, PF3D7_1337100) (UniProt Q8IDW1); assay: PfPK6 kinase inhibitors, biochemical, TCAMS library (AID 1159586); conditions: recombinant PfPK6, Kinase-Glo ATP depletion luminescence
[7] = molecular target: Protein kinase 7 (PK7), Plasmodium falciparum 3D7 (PF3D7_0213400) (UniProt Q7YTF7); assay: inhibition of Plasmodium PK7 catalytic activity – biochemical, TCAMS antimalarial set, Kinase-Glo luminescence (AID 1159587); conditions: recombinant PfPK7, Kinase-Glo ATP depletion luminescence
[8] = molecular target: Calcium-dependent protein kinase 4 (Plasmodium falciparum (isolate 3D7)) (UniProt Q8IBS5); assay: PfCDPK4 kinase inhibitors, biochemical, TCAMS library (AID 1159588; cut-off not given, nearly all actives have IC50 up to about 0.91 µM); conditions: recombinant PfCDPK4, Kinase-Glo ATP depletion luminescence
Calcium-dependent protein kinase 4 (Plasmodium falciparum (isolate 3D7)), sequence (Q8IBS5 whole entry, looked up): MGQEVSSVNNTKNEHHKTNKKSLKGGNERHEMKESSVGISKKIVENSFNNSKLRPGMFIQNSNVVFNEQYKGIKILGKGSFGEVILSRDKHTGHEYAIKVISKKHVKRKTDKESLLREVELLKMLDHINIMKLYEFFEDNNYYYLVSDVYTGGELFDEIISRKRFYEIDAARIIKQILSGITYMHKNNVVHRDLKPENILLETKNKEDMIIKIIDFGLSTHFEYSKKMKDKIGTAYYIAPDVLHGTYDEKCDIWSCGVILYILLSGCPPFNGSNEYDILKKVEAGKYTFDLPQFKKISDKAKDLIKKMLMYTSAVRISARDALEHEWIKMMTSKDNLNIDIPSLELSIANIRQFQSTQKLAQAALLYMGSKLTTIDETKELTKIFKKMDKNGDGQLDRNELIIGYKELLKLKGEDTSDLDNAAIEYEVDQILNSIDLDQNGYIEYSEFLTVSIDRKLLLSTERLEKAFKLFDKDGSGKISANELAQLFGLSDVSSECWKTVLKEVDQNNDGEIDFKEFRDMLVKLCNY

Plasmodium falciparum protein kinase 6 (PK6, PF3D7_1337100), sequence (Q8IDW1 1-305): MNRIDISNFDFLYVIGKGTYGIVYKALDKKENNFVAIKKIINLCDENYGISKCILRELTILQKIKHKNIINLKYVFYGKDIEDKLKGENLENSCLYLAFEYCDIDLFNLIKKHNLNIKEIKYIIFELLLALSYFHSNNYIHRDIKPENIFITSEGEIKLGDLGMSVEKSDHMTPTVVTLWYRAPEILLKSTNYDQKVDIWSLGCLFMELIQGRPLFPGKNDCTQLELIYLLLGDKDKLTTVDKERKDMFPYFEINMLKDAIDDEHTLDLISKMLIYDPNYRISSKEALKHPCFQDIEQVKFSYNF
L-lactate dehydrogenase (Plasmodium falciparum (isolate CDC / Honduras)), sequence (Q27743 whole entry, looked up): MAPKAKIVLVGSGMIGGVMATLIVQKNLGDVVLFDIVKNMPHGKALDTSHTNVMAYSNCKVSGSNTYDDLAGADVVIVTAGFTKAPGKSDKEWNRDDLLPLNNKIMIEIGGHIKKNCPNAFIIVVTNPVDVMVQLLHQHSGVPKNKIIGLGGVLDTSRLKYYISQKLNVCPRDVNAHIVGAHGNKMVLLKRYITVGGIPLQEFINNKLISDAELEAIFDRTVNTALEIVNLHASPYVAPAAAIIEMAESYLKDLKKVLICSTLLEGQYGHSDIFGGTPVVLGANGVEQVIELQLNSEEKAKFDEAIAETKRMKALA
Calcium-dependent protein kinase 1 (Plasmodium falciparum (isolate 3D7)), sequence (P62344 whole entry, looked up): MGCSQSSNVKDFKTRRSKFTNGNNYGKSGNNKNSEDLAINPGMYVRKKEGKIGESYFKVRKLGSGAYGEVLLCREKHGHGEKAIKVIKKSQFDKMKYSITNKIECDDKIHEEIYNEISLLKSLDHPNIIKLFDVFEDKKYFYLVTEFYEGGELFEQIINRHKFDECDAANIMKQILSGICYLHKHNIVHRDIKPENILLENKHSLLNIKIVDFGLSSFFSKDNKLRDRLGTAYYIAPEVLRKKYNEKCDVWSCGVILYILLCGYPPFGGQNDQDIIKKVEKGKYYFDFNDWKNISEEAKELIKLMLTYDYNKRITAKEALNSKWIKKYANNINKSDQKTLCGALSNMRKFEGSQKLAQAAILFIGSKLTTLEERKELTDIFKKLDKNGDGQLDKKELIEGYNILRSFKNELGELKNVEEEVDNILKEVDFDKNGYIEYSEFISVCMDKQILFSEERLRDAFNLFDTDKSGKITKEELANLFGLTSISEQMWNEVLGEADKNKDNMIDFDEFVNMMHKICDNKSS
Protein kinase 7 (PK7), Plasmodium falciparum 3D7 (PF3D7_0213400), sequence (Q7YTF7 1-343): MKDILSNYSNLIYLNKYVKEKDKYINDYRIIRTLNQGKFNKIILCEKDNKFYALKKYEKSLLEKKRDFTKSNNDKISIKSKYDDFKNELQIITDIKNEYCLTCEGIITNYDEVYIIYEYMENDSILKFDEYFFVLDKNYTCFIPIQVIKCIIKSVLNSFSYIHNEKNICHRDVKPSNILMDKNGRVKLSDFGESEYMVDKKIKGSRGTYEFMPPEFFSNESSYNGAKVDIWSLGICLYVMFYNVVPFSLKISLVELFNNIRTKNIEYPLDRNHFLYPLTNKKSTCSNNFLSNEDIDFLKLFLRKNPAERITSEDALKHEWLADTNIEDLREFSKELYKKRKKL

CCC1(C)CC(CCNCc2ccccc2O)(c2ccc(C)cc2)CCO1 (centres undefined)
inactive: inhibition [2] 9% | inhibition [3] -7% | outcome [5] | outcome [6] | outcome [7] | outcome [8]
active: growth inhibition [1] 66% | growth inhibition [4] 97%

CC(Cc1ccc(OCc2ccccc2)cc1)NCC(O)c1cccc(Cl)c1 (centres undefined)
inactive: inhibition [3] 5% | outcome [5] | outcome [6] | outcome [7] | outcome [8]
active: growth inhibition [1] 99% | inhibition [2] 50% | growth inhibition [4] 99%

O=C(NC1CCN(CC2(c3ccc(Cl)cc3)CCC2)CC1)c1ccn[nH]1
active: growth inhibition [4] 96%
inactive: growth inhibition [1] 43% | inhibition [2] -7% | inhibition [3] -3% | outcome [5] | outcome [6] | outcome [7] | outcome [8]

S=C(Nc1ccc2c(c1)OCCO2)NC1CCC(CN2CCC(c3c[nH]c4ccccc34)CC2)CC1 (centres undefined)
inactive: growth inhibition [1] 7% and 1% | inhibition [2] 31% and 32% | inhibition [3] -8% and -1% | outcome [5] | outcome [6] | outcome [7] | outcome [8]
active: growth inhibition [4] 96% and 92%

CO/C=C(/C(=O)OC)c1ccccc1Oc1cc(Oc2ccccc2C#N)ncn1
inactive: inhibition [2] 7% | inhibition [3] 3% | outcome [5] | outcome [6] | outcome [7] | outcome [8]
active: growth inhibition [1] 98% | growth inhibition [4] 98%

CNCCN(C)C(=O)Oc1c(Br)c(C)nc(C)c1-c1ccc(Oc2ccc(OC(F)(F)F)cc2)cc1
inactive: inhibition [2] 19% | inhibition [3] 2% | outcome [5] | outcome [6] | outcome [7] | outcome [8]
active: growth inhibition [1] 98% | growth inhibition [4] 98%

COc1ccc2[nH]cc(C3CCN(Cc4ccc(NC(=O)c5ccc(-c6ccccc6)cc5)cc4)CC3)c2c1
active: growth inhibition [1] 72% | growth inhibition [4] 101%
inactive: inhibition [2] 24% | inhibition [3] -6% | outcome [5] | outcome [6] | outcome [7] | outcome [8]

Cc1[nH]c2ccc([N+](=O)[O-])cc2c1C1=CCN(C)CC1
inactive: inhibition [2] 6% | inhibition [3] 4% | outcome [5] | outcome [6] | outcome [7] | outcome [8]
active: growth inhibition [1] 68% | growth inhibition [4] 86%

O=C(CCc1ccco1)NC1CCN(CC2(c3ccc(Cl)cc3)CCC2)CC1
inactive: inhibition [2] -12% | inhibition [3] -2% | outcome [5] | outcome [6] | outcome [7] | outcome [8]
active: growth inhibition [1] 67% | growth inhibition [4] 99%

Cn1nc(-c2ccc(S(=O)(=O)NC3CCC(CN4CCC(c5c[nH]c6ccccc56)CC4)CC3)s2)cc1C(F)(F)F (centres undefined)
active: growth inhibition [4] 98% and 96%
inactive: growth inhibition [1] 29% and 24% | inhibition [2] 35% and 38% | inhibition [3] -2% and 9% | outcome [5] | outcome [6] | outcome [7] | outcome [8]

COc1ccc(NC(=S)NC(NC(=O)CF)C(Cl)(Cl)Cl)cc1[N+](=O)[O-] (centres undefined)
active: inhibition [2] 66% | growth inhibition [4] 97%
inactive: growth inhibition [1] -4% | inhibition [3] 0% | outcome [5] | outcome [6] | outcome [7] | outcome [8]

O=C(/C=C/c1ccc(Cl)c(Cl)c1)NC1[C@@H]2CC[C@H]1CC(CN1CCC(c3c[nH]c4ccccc34)CC1)C2 (some centres undefined)
active: growth inhibition [1] 100% | growth inhibition [4] 100%
inactive: inhibition [2] 31% | inhibition [3] -2% | outcome [5] | outcome [6] | outcome [7] | outcome [8]

CC[C@H]1CN2CC[C@@H]1C[C@H]2[C@H](O)c1cc(N2CCC(CO)CC2)nc2ccc(OC)cc12
inactive: inhibition [2] 4% | inhibition [3] -1% | outcome [5] | outcome [6] | outcome [7] | outcome [8]
active: growth inhibition [1] 99% | growth inhibition [4] 99%

CC(=O)C1(c2ccccc2)CCN(CCC2(c3ccc(Cl)c(Cl)c3)CN(C(=O)C3CCCCC3)CCO2)CC1 (centres undefined)
inactive: inhibition [2] 3% | inhibition [3] -2% | outcome [5] | outcome [6] | outcome [7] | outcome [8]
active: growth inhibition [1] 99% | growth inhibition [4] 100%

O=C(NC1CCC(CN2CCC(c3c[nH]c4ccccc34)CC2)CC1)c1[nH]c(=O)[nH]c(=O)c1F (centres undefined)
active: growth inhibition [1] 59% | growth inhibition [4] 99%
inactive: inhibition [2] 5% | inhibition [3] -2% | outcome [5] | outcome [6] | outcome [7] | outcome [8]

Cc1[nH]c2ccccc2c1C1CCN(CC2CCC(NC(=O)/C=C/c3ccc(Cl)c(Cl)c3)CC2)CC1 (centres undefined)
active: growth inhibition [1] 93% | growth inhibition [4] 101%
inactive: inhibition [2] 15% | inhibition [3] 1% | outcome [5] | outcome [6] | outcome [7] | outcome [8]

Cc1cc(C(=O)NC2CCN(CC3(c4ccc(Cl)cc4)CCC3)CC2)on1
inactive: inhibition [2] 5% | inhibition [3] -3% | outcome [5] | outcome [6] | outcome [7] | outcome [8]
active: growth inhibition [1] 95% | growth inhibition [4] 98%

CN1CC=C(C=Cc2c[nH]c3ccccc23)CC1
inactive: inhibition [2] 14% | inhibition [3] -1% | outcome [5] | outcome [6] | outcome [7] | outcome [8]
active: growth inhibition [1] 64% | growth inhibition [4] 86%

CCOc1ccc2nccc([C@@H](O)[C@@H]3C[C@@H]4CCN3C[C@@H]4CC)c2c1
inactive: inhibition [2] 24% and 1% | inhibition [3] 2% and -2% | outcome [5] | outcome [6] | outcome [7] | outcome [8]
active: growth inhibition [1] 99% and 51% | growth inhibition [4] 98% and 99%

CC[C@H]1CN2CC[C@@H]1C[C@H]2[C@H](O)c1cc(N2CCC(N3CCCCC3)CC2)nc2ccc(OC)cc12
inactive: inhibition [2] 0% | inhibition [3] 3% | outcome [5] | outcome [6] | outcome [7] | outcome [8]
active: growth inhibition [1] 77% | growth inhibition [4] 99%

CC(C)/C(=C(/F)CN1C(=O)C(NC(=O)c2cc3ccccc3[nH]2)C(=O)N(c2ccccc2)c2ccccc21)c1ccccc1 (centres undefined)
active: growth inhibition [1] 82% | growth inhibition [4] 98%
inactive: inhibition [2] 7% | inhibition [3] -2% | outcome [5] | outcome [6] | outcome [7] | outcome [8]

COc1ccc(O)c(CN2CCN(c3cc(C)ccc3C)CC2)c1
inactive: inhibition [2] 7% | inhibition [3] 2% | outcome [5] | outcome [6] | outcome [7] | outcome [8]
active: growth inhibition [1] 86% | growth inhibition [4] 90%

Cc1c(C)c2c(c(C)c1O)CC[C@](C)(C(=O)NC1CCC(CN3CCC(c4c[nH]c5ccccc45)CC3)CC1)O2 (some centres undefined)
active: growth inhibition [4] 96% and 85%
98% (active) and 48% (inactive): growth inhibition [1]
inactive: inhibition [2] 24% and 27% | inhibition [3] -2% and 1% | outcome [5] | outcome [6] | outcome [7] | outcome [8]
